The values that follow come from PubChem BioAssay (NCI).

Molecules are shown by their SMILES. About 79,000 compounds went through this panel and 15% of them were active in at least one assay; those are over-represented in the sample as a whole. Activity calls are given as the source filed them. Cut-off read from the data, not from the text of the source: active = growth inhibition above about 70%; inactive = the rest.

One experiment can be described thus: NCI Yeast Anticancer Drug Screen. Data for the bub3 strain (AID 167). Conditions: S. cerevisiae bub3 mutant strain, at 50.0 µM, stronger effect = higher value. Put shortly: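 Yeast carrying a defined mutation is treated with each compound, and growth is compared with that of vehicle-exposed cells to give inhibition.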
In the case of `C[N+](C)(C)C1(Cc2ccccc2)c2ccccc2-c2ccc(Cl)cc21` (stereo not given), the growth inhibition was -6.8% (inactive).

As to `N#CC(c1cnc2ccccc2n1)c1cccc2ccccc12` (stereo not given), the growth inhibition is -5.3% (inactive).

Consider `O=[N+]([O-])c1ccc(S(=O)(=O)Nc2c([N+](=O)[O-])cc([N+](=O)[O-])c3ccccc23)cc1`, for which the growth inhibition was 2.7% (inactive).

In the case of `N#CC(C#N)=C1C=Cc2ccccc2O1`, the growth inhibition is -1.4% (inactive).

`N#CC(=C1CCCCC1)c1ccccc1`: the growth inhibition is -15.9% (inactive).

Take `CC(=O)OCCn1cnc2c(NCC=C(C)C)ncnc21`: the growth inhibition is 7.5% (inactive).

Take `Cc1ccc([Si](C)(C)c2ccccc2)cc1`: the growth inhibition was 9.7% (inactive).

For `COC(=O)c1cc([N+](=O)[O-])cc2ccccc12`, the growth inhibition is 23.1% (inactive).

Consider `Cn1c(N)c(C(=O)/C=C/c2ccccc2)c(=O)n(C)c1=O`, for which the growth inhibition was -3.85% (inactive).

Regarding `CC1CN(c2ccc(Cl)cc2)CC(C)OC(=O)O1` (stereo not given), the growth inhibition is 21.8% (inactive).

Regarding `CCc1c(Cl)nc(N)nc1Nc1ccc(C)cc1`, the growth inhibition was 12% (inactive).

`CC[C@H]1CN(C)[C@H]2Cc3c([nH]c4ccccc34)C(=O)C[C@H]1C2C(=O)OC` (stereo not given in full): the growth inhibition is -1.65% (inactive).

Turning to `CC(=O)N(C)c1ccc(N=CN(C)C)cc1`, the growth inhibition was 2.9% (inactive).

Consider `CN=[N+]([O-])c1ccccc1`, for which the growth inhibition was 10.9% (inactive).

With `O=C(O)c1ccc(C2CCCCC2O)cc1` (stereo not given), the growth inhibition was -2% (inactive).

Take `CCCCCCCC(CCCCCCC)C(=O)OCCO`: the growth inhibition was -4.95% (inactive).

As to `S=C1Cc2c(-c3ccccc3)cc(-c3ccc(Cl)cc3)nc2-c2ccccc2N1`, the growth inhibition was 6.75% (inactive).

On to `COc1ccc(CCN=C2CCC(C(=O)NCCc3ccc(OC)c(OC)c3)N2)cc1OC` (stereo not given), for which the growth inhibition was -20.5% (inactive).

As for `CCCCCCCCCCC1OCC(CC)([N+](=O)[O-])CO1` (stereo not given), the growth inhibition was 9.25% (inactive).

As for `CCOC(=O)c1ccc(NC(=O)/C=C/c2ccccc2)cc1`, the growth inhibition was 30.1% (inactive).

As to `CCN(CC)CCOCC(=O)Nc1ccccc1C`, the growth inhibition was 22.8% (inactive).

Turning to `CCCCCCCCC1CCC(=O)O1` (stereo not given), the growth inhibition was 7.25% (inactive).

Take `CCCCCC1OCC(C)(C)CO1`: the growth inhibition is -3.05% (inactive).

Take `O=[N+]([O-])c1cccc(-c2cc3ccccn3c2)c1`: the growth inhibition is -1.95% (inactive).

`C(=Nc1ccc(N2CCOCC2)cc1)c1ccc2c(c1)OCO2`: the growth inhibition was -21.7% (inactive).

For the compound `CCOC(=O)C(CN)c1ccccc1` (stereo not given), the growth inhibition was -1.25% (inactive).

In the case of `Cc1cc2c3ccccc3n(C)c2c2c1C(=O)c1ccccc1C2=O`, the growth inhibition was 17.4% (inactive).

On to `CCOc1ccc(C2=NN(CC)C(=O)C(C3C(=O)N(c4ccccc4)N=C3C)C2)cc1` (stereo not given), for which the growth inhibition is -22.3% (inactive).

With `CNc1ccc2c(c1)C(=O)c1ccccc1-2`, the growth inhibition is 1.35% (inactive).

On to `CCN(CC)CCC(=O)O[C@H]1CC[C@H](CC(C)[C@H]2CC(=O)C(C)C=C(C)[C@H](OC(=O)CCN(CC)CC)C(OC)C(=O)[C@@H](C)CC(C)/C=C/C=C/C=C(C)C(OC)CC3CC[C@H](C)[C@](O)(O3)C(=O)C(=O)N3CCCCC3C(=O)O2)CC1OC` (stereo not given in full), for which the growth inhibition was 91.5% (active).

For the compound `CNC(C)C#N` (stereo not given), the growth inhibition is 0.75% (inactive).

With `Cc1ccc(NCCN)c2c(=O)c3cc(O)ccc3sc12`, the growth inhibition is 9.65% (inactive).

Regarding `Cc1cc2ccccc2n1C`, the growth inhibition is 31.9% (inactive).

For the compound `O=C(/C=C(\N=P(c1ccccc1)(c1ccccc1)c1ccccc1)C(F)(F)C(F)(F)C(F)(F)C(F)(F)C(F)(F)C(F)(F)C(F)(F)F)c1ccccc1`, the growth inhibition is 14.2% (inactive).

Regarding `OC(CCl)CN1CCN(CC(O)CCl)CC1` (stereo not given), the growth inhibition was -9.55% (inactive).

Take `CC(C)(C)OC(=O)NC(CC(N)=O)C(=O)O` (stereo not given): the growth inhibition is -6.45% (inactive).

Consider `CN(C)Cc1ccccc1C(=C(c1ccccc1)c1ccccc1)c1ccccc1`, for which the growth inhibition was -0.8% (inactive).

On to `CC[N+](C)(CC)c1cccc(OC(=O)N2CCCCC2)c1`, for which the growth inhibition is -4.75% (inactive).

On to `COC(=O)c1sc2c(=O)c(C(=O)OC)c(C(=O)OC)sc2c(=O)c1C(=O)OC`, for which the growth inhibition is 50.9% (inactive).

As to `CCOC(=O)C1=C(C)NC(C)=C(C(=O)OCC)C1C`, the growth inhibition was -22.1% (inactive).

A short description of the next experiment: NCI Yeast Anticancer Drug Screen. Data for the mlh1 rad18 strain (AID 175). As to conditions: S. cerevisiae mlh1 rad18 strain growth inhibition; at 50.0 µM; stronger effect = higher value. Put shortly: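 Genetically defined yeast (DNA repair-deficient) exposed to compounds; growth inhibition determined relative to vehicle.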
Regarding `C[N+](C)(C)C1(Cc2ccccc2)c2ccccc2-c2ccc(Cl)cc21` (stereo not given), the growth inhibition is 5.9% (inactive).

For the compound `N#CC(c1cnc2ccccc2n1)c1cccc2ccccc12` (stereo not given), the growth inhibition is 13% (inactive).

Consider `O=[N+]([O-])c1ccc(S(=O)(=O)Nc2c([N+](=O)[O-])cc([N+](=O)[O-])c3ccccc23)cc1`, for which the growth inhibition was 18.4% (inactive).

As to `N#CC(C#N)=C1C=Cc2ccccc2O1`, the growth inhibition is 43.9% (inactive).

Consider `N#CC(=C1CCCCC1)c1ccccc1`, for which the growth inhibition is -27.1% (inactive).

With `CC(=O)OCCn1cnc2c(NCC=C(C)C)ncnc21`, the growth inhibition is -45% (inactive).

Consider `Cc1ccc([Si](C)(C)c2ccccc2)cc1`, for which the growth inhibition was 4.9% (inactive).

Consider `COC(=O)c1cc([N+](=O)[O-])cc2ccccc12`, for which the growth inhibition is 0.65% (inactive).

For the compound `Cn1c(N)c(C(=O)/C=C/c2ccccc2)c(=O)n(C)c1=O`, the growth inhibition is 5.8% (inactive).

`CC1CN(c2ccc(Cl)cc2)CC(C)OC(=O)O1` (stereo not given): the growth inhibition was 8.6% (inactive).

Consider `CCc1c(Cl)nc(N)nc1Nc1ccc(C)cc1`, for which the growth inhibition is -6.55% (inactive).

For the compound `CC[C@H]1CN(C)[C@H]2Cc3c([nH]c4ccccc34)C(=O)C[C@H]1C2C(=O)OC` (stereo not given in full), the growth inhibition was -35.9% (inactive).

Turning to `CC(=O)N(C)c1ccc(N=CN(C)C)cc1`, the growth inhibition was -27.9% (inactive).

For `CN=[N+]([O-])c1ccccc1`, the growth inhibition was 1.6% (inactive).

`O=C(O)c1ccc(C2CCCCC2O)cc1` (stereo not given): the growth inhibition was 0.3% (inactive).

As to `CCCCCCCC(CCCCCCC)C(=O)OCCO`, the growth inhibition is -5.6% (inactive).

For the compound `S=C1Cc2c(-c3ccccc3)cc(-c3ccc(Cl)cc3)nc2-c2ccccc2N1`, the growth inhibition is -4.25% (inactive).

As to `COc1ccc(CCN=C2CCC(C(=O)NCCc3ccc(OC)c(OC)c3)N2)cc1OC` (stereo not given), the growth inhibition is -4.25% (inactive).

As to `CCCCCCCCCCC1OCC(CC)([N+](=O)[O-])CO1` (stereo not given), the growth inhibition is -10.6% (inactive).

On to `CCOC(=O)c1ccc(NC(=O)/C=C/c2ccccc2)cc1`, for which the growth inhibition was 6.3% (inactive).

As for `CCN(CC)CCOCC(=O)Nc1ccccc1C`, the growth inhibition was 26.6% (inactive).

On to `CCCCCCCCC1CCC(=O)O1` (stereo not given), for which the growth inhibition was 9% (inactive).

For `CCCCCC1OCC(C)(C)CO1`, the growth inhibition is -9.6% (inactive).

For the compound `O=[N+]([O-])c1cccc(-c2cc3ccccn3c2)c1`, the growth inhibition is 6.85% (inactive).

As to `C(=Nc1ccc(N2CCOCC2)cc1)c1ccc2c(c1)OCO2`, the growth inhibition is -22% (inactive).

As to `CCOC(=O)C(CN)c1ccccc1` (stereo not given), the growth inhibition is 3.6% (inactive).

For the compound `Cc1cc2c3ccccc3n(C)c2c2c1C(=O)c1ccccc1C2=O`, the growth inhibition is 11.2% (inactive).

For the compound `CCOc1ccc(C2=NN(CC)C(=O)C(C3C(=O)N(c4ccccc4)N=C3C)C2)cc1` (stereo not given), the growth inhibition was -10.2% (inactive).

For the compound `CNc1ccc2c(c1)C(=O)c1ccccc1-2`, the growth inhibition was -11.4% (inactive).

For the compound `CCN(CC)CCC(=O)O[C@H]1CC[C@H](CC(C)[C@H]2CC(=O)C(C)C=C(C)[C@H](OC(=O)CCN(CC)CC)C(OC)C(=O)[C@@H](C)CC(C)/C=C/C=C/C=C(C)C(OC)CC3CC[C@H](C)[C@](O)(O3)C(=O)C(=O)N3CCCCC3C(=O)O2)CC1OC` (stereo not given in full), the growth inhibition is 86.5% (active).

With `CNC(C)C#N` (stereo not given), the growth inhibition is -11.6% (inactive).

As for `Cc1ccc(NCCN)c2c(=O)c3cc(O)ccc3sc12`, the growth inhibition is 86.7% (active).

In the case of `Cc1cc2ccccc2n1C`, the growth inhibition was 18.2% (inactive).

For the compound `O=C(/C=C(\N=P(c1ccccc1)(c1ccccc1)c1ccccc1)C(F)(F)C(F)(F)C(F)(F)C(F)(F)C(F)(F)C(F)(F)C(F)(F)F)c1ccccc1`, the growth inhibition is -3% (inactive).

With `OC(CCl)CN1CCN(CC(O)CCl)CC1` (stereo not given), the growth inhibition is -24.8% (inactive).

For `CC(C)(C)OC(=O)NC(CC(N)=O)C(=O)O` (stereo not given), the growth inhibition is 10.7% (inactive).

In the case of `CN(C)Cc1ccccc1C(=C(c1ccccc1)c1ccccc1)c1ccccc1`, the growth inhibition was -10.9% (inactive).

In the case of `CC[N+](C)(CC)c1cccc(OC(=O)N2CCCCC2)c1`, the growth inhibition was -16.9% (inactive).

Take `COC(=O)c1sc2c(=O)c(C(=O)OC)c(C(=O)OC)sc2c(=O)c1C(=O)OC`: the growth inhibition was 38.6% (inactive).

For `CCOC(=O)C1=C(C)NC(C)=C(C(=O)OCC)C1C`, the growth inhibition was -6.8% (inactive).
